Here are results for six molecules from PubChem BioAssay (Tox21).

Unmarked numbers belong to inactive results. Where a structure was tested more than once in an assay, its records may differ in their call. The source made the active and inactive calls. Unless noted, calls come from the whole dose curve; as a rule, active = well fitted curve in the direction sought with a large enough effect in the repeat runs; inconclusive = weak or mixed curves; inactive = no such curve, though single readings can be large; an effect the other way counts as inactive or inconclusive.

Test [1] can be described thus: qHTS assay for small molecule agonists of the p53 signaling pathway (AID 651631; calls by dose curve; note: nearly all actives have a fitted effect of over 15% in size). Put shortly:
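Read-out is beta-lactamase FRET fluorescence measured 2 h after substrate addition at room temperature, in HCT-116 cells with a p53 response element-driven reporter exposed to compounds for 16 h at 37 °C.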

A short description of test [2]: qHTS assay for small molecules that induce genotoxicity in human embryonic kidney cells expressing luciferase-tagged ATAD5 (AID 651632). Note: nearly all actives have a fitted effect of over 15% in size. Note: potency is the fitted concentration of half-maximal effect. Put shortly: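 Genotoxicity read-out via ATAD5-luciferase: HEK293T cells, 16 hr compound incubation at 37C, Amplite detection.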
A short description of test [3]: qHTS assay for small molecule agonists of the p53 signaling pathway - cell viability (AID 651633; calls by dose curve;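 note: p53RE-bla HCT reporter cells with a stable beta-lactamase p53 reporter; nearly all actives have a fitted effect of over 30% in size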). In outline: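 p53RE-bla cells were treated with compound for 16 hours at 37 C. Cytotoxicity was then measured as CellTiter-Glo luminescence after 30 min at room temperature.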
For orientation: In qHTS, concentration-response curves come from the screen itself.

The nature of test [4]: qHTS assay for small molecules that induce genotoxicity in human embryonic kidney cells expressing luciferase-tagged ATAD5 - cell viability (AID 651634; calls by dose curve; note: nearly all actives have a fitted effect of over 25% in size). In outline: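 Live-cell protease activity (CellTiter-Fluor, fluorescence) indicates viability. HEK293T cells with luciferase-tagged ATAD5; 15.5 hr compound treatment at 37C.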
Test [5] in a line: qHTS assay for small molecule disruptors of the mitochondrial membrane potential - cell viability (AID 720634; calls by dose curve;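 note: human HepG2 liver cancer cells; nearly all actives have a fitted effect of over 20% in size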). In outline:
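Human hepatoma HepG2 cells were treated for 1 hr with test chemicals, then given m-MPI dye and CellTiter-Glo. Cell viability reflects luminescence proportional to cellular ATP.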

Test [6] can be described thus: qHTS assay for small molecule disruptors of the mitochondrial membrane potential (AID 720635). Put shortly:
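HepG2 cells exposed to compound 1 hr at 37C, then Mito-MPS dye 30 min. Ratio read of aggregate (540/590 nm) versus monomer (490/535 nm) fluorescence.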

Test [7] is described as follows: qHTS assay to test for compound auto fluorescence at 590 nm (red) in HepG2 cells (AID 720674). In outline: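 HepG2 cells, 2,000 per well in MEM with 10% FBS, attached overnight at 37 C, then got 23 nL compound or DMSO. After 1 hr at 37 C, 5% CO2, red fluorescence was read at 540/590 nm against Rose Bengal sodium as reference.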
Test [8] in a line: qHTS assay to test for compound auto fluorescence at 535 nm (green) in HepG2 cells (AID 720675).
Test [9] in a line: qHTS assay to test for compound auto fluorescence at 460 nm (blue) in HEK293 cells (AID 720678). Put shortly: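 Cells were seeded and left to adhere for 4-5 hr at 37C. Compounds were then pin-transferred. After an overnight incubation at 37C under 5% CO2, intrinsic fluorescence at 405/460 nm was measured and referenced to triamterene.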
A short description of test [10]: qHTS assay to test for compound auto fluorescence at 590 nm (red) in HEK293 cells (AID 720679). In outline: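 Each well held 2,000 HEK293 cells in medium containing 10% dialyzed FBS. Following 4-5 hr attachment at 37C, 23 nL test compound or DMSO was added; plates sat overnight, and red fluorescence (540/590nm) was recorded.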
The nature of test [11]: qHTS assay to test for compound auto fluorescence at 535 nm (green) in HEK293 cells (AID 720680).
A short description of test [12]: qHTS assay to test for compound auto fluorescence at 460 nm (blue) in HEK293 cell free culture (AID 720681). In outline:
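Compounds were added to cell-free DMEM with 10% FBS and fluorescence read directly. The blue channel used 405 nm excitation and 460 nm emission, with triamterene as the reference fluorophore.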

A short description of test [13]: qHTS assay to test for compound auto fluorescence at 535 nm (green) in HEK293 cell free culture (AID 720682). Put shortly: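 Fluorescein serves as the green reference fluorophore; each compound's intrinsic emission at 535 nm (excitation 485 nm) is reported as an equivalent amount of that dye, measured in serum-containing DMEM without cells.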
Test [14] in a line: qHTS assay to test for compound auto fluorescence at 590 nm (red) in HEK293 cell free culture (AID 720683). In outline: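 Cell-free wells of DMEM with 10% FBS received compound, and intrinsic fluorescence was read at excitation/emission 540/590 nm. Values expressed as equivalence to Rose Bengal sodium.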
The nature of test [15]: qHTS assay to test for compound auto fluorescence at 590 nm (red) in HepG2 cell free culture (AID 720684). Put shortly:
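Compound was pinned into wells holding MEM with 10% FBS and no cells, and red fluorescence was read at Ex/Em 540/590 nm. Signal is expressed as auto fluorescence equivalency relative to Rose Bengal sodium.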

Test [16] in a line: qHTS assay to test for compound auto fluorescence at 460 nm (blue) in HepG2 cell free culture (AID 720685). Put shortly: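 Compound (23 nL) or DMSO pinned into cell-free MEM with 10% FBS; blue fluorescence read at 405/460 nm excitation/emission, expressed as auto-fluorescence equivalency to triamterene.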
Test [17] is described as follows: qHTS assay to test for compound auto fluorescence at 535 nm (green) in HepG2 cell free culture (AID 720686).
A short description of test [18]: qHTS assay to test for compound auto fluorescence at 460 nm (blue) in HepG2 cells (AID 720687). In outline:
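HepG2 cells in MEM with 10% FBS, attached overnight at 37 C, were exposed to compound or DMSO for 1 hr at 37 C, 5% CO2. Blue fluorescence was read at 405/460 nm, with triamterene as reference fluorophore.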

The target of test [19] is Glucocorticoid receptor (Homo sapiens) (UniProt P04150). Put plainly: qHTS assay to identify small molecule agonists of the glucocorticoid receptor (GR) signaling pathway (AID 720691; active = well fitted activation curve with a large enough effect in the signal ratio in the repeat runs, not every such curve was filed as active; inconclusive = weak or mixed curves, or effect the other way; inactive = no such curve, though single readings can be large or run the other way; the % refers to the signal ratio). The following applies: GR-bla HeLa, beta-lactamase reporter ratio, 18 h. Put shortly:
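Beta-lactamase reporter activity, read as fluorescence intensity, was measured in GR-bla HeLa cells exposed to compounds for 18 h at 37 C and then loaded with LiveBLAzer B/G FRET substrate for 2 h at room temperature.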

The target is the same in test [20]. Put plainly: qHTS assay to identify small molecule antagonists of the glucocorticoid receptor (GR) signaling pathway (AID 720692; active = well fitted inhibition curve with a large enough effect in the signal ratio in the repeat runs, not every such curve was filed as active; inconclusive = weak or mixed curves, or effect the other way; inactive = no such curve, though single readings can be large or run the other way; the % refers to the signal ratio). In outline: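 Fluorescence from cleaved LiveBLAzer B/G FRET substrate reports GRE-driven beta-lactamase in HeLa cells; compounds are tested against 5 nM dexamethasone (final) over 18 h at 37 C, substrate incubation 2 h at room temperature.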

[21] abbreviates: activation: at 62.4 µM (top of the series).
% is set by controls: 0 for no effect and ±100 for the full control effect.

Sequence of Glucocorticoid receptor (Homo sapiens) (P04150 whole entry, looked up): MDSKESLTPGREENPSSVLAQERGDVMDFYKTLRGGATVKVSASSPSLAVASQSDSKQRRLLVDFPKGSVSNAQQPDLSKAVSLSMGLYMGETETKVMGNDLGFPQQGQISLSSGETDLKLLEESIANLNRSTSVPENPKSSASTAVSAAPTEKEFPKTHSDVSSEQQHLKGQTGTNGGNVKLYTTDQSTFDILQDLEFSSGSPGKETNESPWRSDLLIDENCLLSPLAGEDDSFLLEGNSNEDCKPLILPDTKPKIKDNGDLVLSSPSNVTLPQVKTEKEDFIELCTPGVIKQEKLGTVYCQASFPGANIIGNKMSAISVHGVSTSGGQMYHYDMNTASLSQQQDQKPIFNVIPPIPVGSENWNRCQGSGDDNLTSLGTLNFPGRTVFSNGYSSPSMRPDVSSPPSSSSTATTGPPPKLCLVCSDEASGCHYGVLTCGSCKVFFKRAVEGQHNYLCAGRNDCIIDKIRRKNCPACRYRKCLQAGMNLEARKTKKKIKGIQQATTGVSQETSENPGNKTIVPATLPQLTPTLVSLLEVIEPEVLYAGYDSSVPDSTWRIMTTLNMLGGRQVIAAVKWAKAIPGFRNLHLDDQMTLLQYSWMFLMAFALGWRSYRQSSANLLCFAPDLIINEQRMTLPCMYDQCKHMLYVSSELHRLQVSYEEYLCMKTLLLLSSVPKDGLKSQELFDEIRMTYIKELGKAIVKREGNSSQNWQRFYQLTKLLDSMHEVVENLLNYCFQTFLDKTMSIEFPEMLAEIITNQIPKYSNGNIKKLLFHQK

With `CC[C@H]1OC(=O)[C@H](C)C(=O)[C@H](C)[C@@H](O[C@@H]2O[C@H](C)C[C@H](N(C)C)[C@H]2O)[C@](C)(OC)C[C@@H](C)C(=O)[C@H](C)[C@H]2N(CCCCn3cnc(-c4cccnc4)c3)C(=O)O[C@]12C`, the Potency result in [1], in test [2], in test [3], in [4], in test [5] and in test [6] was “inactive” throughout. For the same molecule, the Potency entry in [8], in test [9], in test [12], in test [16], in test [17] and in test [18] was “inactive” each time. In addition, the Potency entry in test [19] (setting [21]) and in [20] was “inactive” each time. For the same molecule, the outcome in test [7], in test [10], in test [11], in [13], in test [14] and in test [15] was inactive.

On to `C=CC[N+]1([C@H]2C[C@H]3[C@@H]4CC[C@H]5C[C@H](O)[C@@H](N6CCOCC6)C[C@]5(C)[C@H]4CC[C@]3(C)[C@H]2OC(C)=O)CCCC1`, for which the Potency result in [1], in test [2], in [3], in test [4], in [5] and in [6] was “inactive” in each case. Besides, the Potency entry in [8], in test [9], in test [12], in test [16], in test [17] and in test [18] was “inactive” in each case. Besides, the Potency entry in test [19] (setting [21]) was “inactive”. In addition, the result in test [7], in test [10], in test [11], in test [13], in test [14] and in test [15] was inactive.

Take `CC(=O)Oc1cc(C(F)(F)F)ccc1C(=O)O`: the Potency entry in [1], in [2], in test [3], in test [4], in test [5] and in test [6] was “inactive” each time. The Potency result in [8], in test [9], in [12], in test [16], in test [17] and in test [18] was “inactive” each time. The Potency result in [19] (setting [21]) and in test [20] was “inactive” throughout. The call in test [7], in test [10], in [11], in test [13], in test [14] and in test [15] was inactive.

In the case of `Nc1nc(NC2CC2)c2ncn([C@@H]3C=C[C@@H](CO)C3)c2n1`, the Potency result in test [1], in test [3], in [4], in test [5], in test [6] and in test [8] was “inactive” each time. For the same molecule, the Potency entry in [9], in test [12], in [16], in test [17], in test [18] and in [19] (setting [21]) was “inactive” each time. Moreover, the Potency entry in test [20] is “inactive”. In [2], the Potency was 13.3 µM (active). The outcome in test [7], in test [10], in test [11], in test [13], in [14] and in test [15] was inactive.

On to `O=C1c2c(O)cccc2[C@H]([C@@H]2O[C@H](CO)[C@@H](O)[C@H](O)[C@H]2O)c2cc(CO)cc(O)c21`, for which the Potency entry in test [1], in [2], in test [3], in test [4], in test [5] and in test [6] was “inactive” throughout. For the same molecule, the Potency entry in test [8], in test [9], in test [12], in [16], in test [17] and in test [18] was “inactive” throughout. The Potency result in test [20] is “inactive”. For the same molecule, the call in test [7], in [10], in test [11], in test [13], in [14] and in test [15] was inactive. For the same molecule, the activation in test [19] (setting [21]) was 14.2% [inconclusive] (active); in test [19] (at 62.4 µM (top of the series)), -0.87%.

In the case of `NC(=O)[C@@H]1CCCN1C(=O)[C@H](Cc1cnc[nH]1)NC(=O)[C@@H]1CCC(=O)N1`, the Potency entry in test [1], in test [2], in [3], in test [4], in test [5] and in test [6] was “inactive” throughout. The Potency entry in [8], in test [9], in test [12], in test [16], in test [17] and in test [18] was “inactive” each time. Also, the Potency entry in test [19] (setting [21]) and in test [20] was “inactive” in each case. In addition, the molecule was classed as inactive in test [7], in test [10], in test [11], in test [13], in [14] and in [15].
